The whole screen tested about 340,000 compounds, of which about 470 (0.14%) were called active. The sample holds actives, similar compounds and a random draw of the others, so the mix is not that of the screen. A number with no mark means an inactive call.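 Rule for the calls: active = mean activation of 30% or more, with every replicate also reaching 30%; inconclusive = mean activation of 30% or more but some replicate falls short; inactive = the rest.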

The experiment in a line: small molecules raising miR-122 sensor signal – cell-based, Huh7 psiCHECK-miR122, Renilla luciferase, single point, primary screen (AID 623901).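 Note: 0% = median of neutral control wells and 100% = median of positive control wells; higher luciferase signal means stronger suppression of miR-122 activity.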 The following applies: 48 h, at 12.5 µM, hits give high values.
For `COc1ccc(CN(C)C[C@@H]2Oc3ccc(NS(=O)(=O)c4ccc(OC)cc4)cc3C(=O)N([C@H](C)CO)C[C@H]2C)cc1`, the activation was -2.32%.
As for `C[C@@H]1CN([C@@H](C)CO)C(=O)c2cc(C3=CCCCC3)cnc2O[C@H]1CN(C)CC1CCOCC1`, the figure is -37.5%.
As for `CCCNc1ncnc2sc(C)c(C)c12`, the activation is -122%.
For `COc1ccccc1C#Cc1ccc2c(c1)O[C@@H](CN(C)Cc1cncnc1)[C@H](C)CN([C@@H](C)CO)S2(=O)=O` the value was 8.43%; for `C[C@H]1CN([C@@H](C)CO)S(=O)(=O)c2ccc(-c3cccc(C#N)c3)cc2O[C@H]1CN(C)C(=O)c1ccccc1`, 4.92%; for `CCOc1ccc(Br)cc1S(=O)(=O)Nc1cccc(S(=O)(=O)N(CC)CC)c1`, -110%.
For `CCCOC(=O)c1[nH]c2c(c1C)C(=O)CC(c1cccs1)C2` (stereo not drawn) the value was -94%.
For `CC(C)NC(=O)N(C)C[C@@H]1Oc2ncc(C3=CCCCC3)cc2C(=O)N([C@H](C)CO)C[C@@H]1C`, the activation is 5.61%.
As for `O=C(Nc1cc(S(=O)(=O)Nc2ccc(Cl)cc2)ccc1O)c1ccc(F)cc1F`, the figure is -118%; as for `Cc1ccc(S(=O)(=O)N(C)C[C@H]2Oc3ccc(NC(=O)CCC(F)(F)F)cc3C(=O)N([C@@H](C)CO)C[C@H]2C)cc1`, -99.9%.
In the case of `O=C(NNC(=O)c1ccccc1O)c1ccccc1O`, the activation is -530%.
For `C[C@@H]1CN([C@H](C)CO)C(=O)c2cc(-c3ccccc3F)cnc2O[C@H]1CN(C)C(=O)NC1CCCCC1`, the activation is -3.04%.
Take `CN1C[C@@H]2[C@H](c3ccccc31)[C@@H](CO)N2C(=O)Nc1ccccc1`: the activation was 41.7% (active).
As for `COCC(=O)Nc1ccc2c(c1)OC[C@H](C)NC[C@@H](C)[C@H](OC)CN(C)C2=O`, the figure is -4.6%.
As for `CC(C)C#Cc1ccc2c(c1)O[C@@H](CN(C)C(=O)NC(C)C)[C@H](C)CN([C@H](C)CO)S2(=O)=O`, the figure is -66.1%; as for `CCC(=O)N(C)C[C@@H]1Oc2ncc(C#Cc3cccnc3)cc2C(=O)N([C@@H](C)CO)C[C@@H]1C`, -1.27%.
For `C[C@H](CO)N1C[C@H](C)[C@@H](CN(C)S(=O)(=O)c2ccccc2)Oc2ncc(C#Cc3ccccc3F)cc2C1=O` the value was 1.81%; for `Cc1ccc(S(=O)(=O)Nc2ccc3c(c2)CC(=O)N([C@@H](C)CO)C[C@H](C)[C@H](CN(C)Cc2ccc(C(=O)Nc4ccccc4N)cc2)O3)cc1`, -252%; for `C[C@@H]1CN([C@H](C)CO)C(=O)c2cc(-c3cccc(F)c3)cnc2O[C@H]1CN(C)C(=O)Nc1ccccc1F`, -3.89%.
Regarding `Cc1ccc(-c2ccc3c(c2)O[C@@H](CN(C)C(=O)NC(C)C)[C@@H](C)CN([C@H](C)CO)S3(=O)=O)cc1`, the activation was -3.11%.
As for `C[C@H](CO)N1C[C@H](C)[C@@H](CN(C)C(=O)C2CC2)Oc2ncc(C#CC(C)(C)O)cc2C1=O`, the figure is 1.07%; as for `CCC(=O)Nc1ccc2c(c1)OC[C@H](C)N(C(=O)c1ccccc1F)C[C@@H](C)[C@H](OC)CN(C)C2=O`, -3.57%; as for `Cc1ccc(NS(=O)(=O)c2cc3c(cc2C)NC(=O)CO3)cc1`, -92.7%.
For the molecule `CSc1ccc(S(=O)(=O)NC2CCCCC2)cc1`, the activation was -102%.
`O=C(/C=C(O)/C=C/c1ccc(O)cc1)/C=C/c1ccc(O)cc1`: the activation is -140%.
As for `C[C@@H]1CN([C@H](C)CO)C(=O)c2cc(-c3ccc(F)cc3)cnc2O[C@@H]1CN(C)Cc1ccc(C(=O)O)cc1`, the figure is -8.09%.
For the molecule `COc1ccccc1-c1ccc2c(c1)O[C@@H](CN(C)C(=O)Nc1ccccc1)[C@H](C)CN([C@@H](C)CO)S2(=O)=O`, the activation is -1.07%.
With `C/C=C/c1ccc2c(c1)O[C@H](CN(C)C(=O)Cc1ccccn1)[C@H](C)CN([C@H](C)CO)S2(=O)=O`, the activation is -4.41%.
Take `COc1ccc(C#Cc2cnc3c(c2)C(=O)N([C@H](C)CO)C[C@H](C)[C@H](CN(C)S(=O)(=O)c2ccc(F)cc2)O3)cc1OC`: the activation was 8.05%.
As for `COCC(=O)N(C)C[C@@H]1Oc2cc(C#CC3CC3)ccc2S(=O)(=O)N([C@H](C)CO)C[C@H]1C`, the figure is 3.88%; as for `COc1ccc(S(=O)(=O)Nc2ccc(F)cc2)c(C)c1C`, -231%; as for `CCCC(=O)Nc1ccc2c(c1)C(=O)N(C)[C@H]1CC[C@@H](CC(=O)NCc3cccc(F)c3)O[C@H]1CO2`, -120%.
Turning to `CCC(=O)Nc1ccc2c(c1)C(=O)N(C)C[C@@H](OC)[C@@H](C)CN(Cc1ccccc1OC)[C@H](C)CO2`, the activation was -2.97%.
In the case of `CCC(=O)N(C)C[C@H]1Oc2cc(-c3cccc(C#N)c3)ccc2S(=O)(=O)N([C@@H](C)CO)C[C@@H]1C`, the activation was -7.09%.
As for `C[C@@H]1CN([C@H](C)CO)C(=O)c2cc(C#Cc3ccccn3)cnc2O[C@H]1CN(C)CC1CCOCC1`, the figure is -7.38%; as for `CCCC#Cc1ccc2c(c1)O[C@@H](CN(C)C(=O)CC)[C@@H](C)CN([C@H](C)CO)S2(=O)=O`, -16.6%.
As to `O=C(CNCCC1=CCCCC1)Nc1ccccc1N1CCCCCC1`, the activation is 76.7% (active).
Regarding `C[C@H](CO)N1C[C@H](C)[C@H](CN(C)S(=O)(=O)c2ccccc2)Oc2ncc(-c3cccc(C(F)(F)F)c3)cc2C1=O`, the activation is 11.3%.
For `CSc1nc(-c2ccccc2)nc(C(Cl)Cl)n1` the value was 42% (active); for `CCCC#Cc1ccc2c(c1)O[C@@H](CN(C)C(=O)c1cccnc1)[C@H](C)CN([C@H](C)CO)S2(=O)=O`, -14.9%; for `O=c1c(-c2ccccc2)coc2c(CN3CCOCC3)c(O)ccc12`, 35.8% (active).
For `C[C@@H]1CN([C@@H](C)CO)C(=O)c2cc(C#Cc3ccccc3)cnc2O[C@H]1CN(C)C(=O)c1ccccn1` the value was 5.71%.
As for `C[C@@H](O)C#Cc1cnc2c(c1)C(=O)N([C@@H](C)CO)C[C@H](C)[C@H](CN(C)Cc1cncnc1)O2`, the figure is 3.47%; as for `C[C@H]1CN([C@@H](C)CO)S(=O)(=O)c2ccc(C#CCN(C)C)cc2O[C@H]1CN(C)C(=O)CN(C)C`, 8.35%.
On to `CO[C@H]1CN(C)C(=O)c2cc(NC(C)=O)ccc2OC[C@H](C)N(C(=O)CN(C)C)C[C@@H]1C`, for which the activation is -4.03%.
For `CCN1CCN(C(c2cccnc2)c2cc(Cl)c3cccnc3c2O)CC1` (stereo not drawn) the value was 49.7% (active).
For `Cc1ccc(C(=O)Nc2ccccc2-c2ccccc2)cc1S(=O)(=O)Nc1ccccc1` the value was -94%.
As for `COc1ccc(NS(=O)(=O)c2ccc(NC(=O)C(C)(C(F)(F)F)C(F)(F)F)cc2)nn1`, the figure is 35.7% (active).

Source of the values: PubChem BioAssay AID623901 (Broad Institute, 2012).
